High-throughput results from PubChem.
GPT2 inh: inhibitors of human GPT2 alanine aminotransferase. Q8TD30. Recombinant GPT2, coupled pyruvate oxidase/HRP Amplex Red fluorescence. Potency, µM (series often up to 57.7 µM), inactives show at the highest dose activity change, negative = inhibition, most hits filed as inhibitors. 0.25% of 100,000 active; further: nearly all actives have a fitted effect of over 60% in size
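Fluorescence read-out: pyruvate from GPT2 turnover coupled to pyruvate oxidase, HRP and Amplex Red (0.2mM ThPP, 0.2U/mL PO and HRP, 50uM Amplex final). Substrates 250uM a-KG, 2mM L-alanine; enzyme 10ng/uL; 30 min RT.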
3T3 cytotox: cytotoxic compounds in NIH 3T3 cells; Potency, µM (doses to about 96.7 µM), inactives show at the highest dose activity change, negative = cytotoxicity, usual class: inhibitors; 4.3% of 94,000 active; AID 1345082; NIH 3T3 viability, CellTiter-Glo ATP luminescence, 48-72 h; further: nearly all actives have a fitted effect of over 55% in size
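Mouse fibroblast NIH 3T3 cells, 400 per well, received compound via pintool and were incubated for 48 or 72 hr prior to CellTiter-Glo ATP luminescence measurement.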
NPR1 antag: human Npr1 receptor antagonism; 1.6% of 76,000 active; HEK293 hNpr1 GloSensor cGMP, ANP-stimulated luminescence; P16066; Potency, µM (doses to about 46.3 µM), for inactives: at the highest dose activity change, negative = inhibition, usual class: inhibitors; calls by dose curve; further: nearly all actives have a fitted effect of over 60% in size
Target sequence (P16066 whole entry, looked up): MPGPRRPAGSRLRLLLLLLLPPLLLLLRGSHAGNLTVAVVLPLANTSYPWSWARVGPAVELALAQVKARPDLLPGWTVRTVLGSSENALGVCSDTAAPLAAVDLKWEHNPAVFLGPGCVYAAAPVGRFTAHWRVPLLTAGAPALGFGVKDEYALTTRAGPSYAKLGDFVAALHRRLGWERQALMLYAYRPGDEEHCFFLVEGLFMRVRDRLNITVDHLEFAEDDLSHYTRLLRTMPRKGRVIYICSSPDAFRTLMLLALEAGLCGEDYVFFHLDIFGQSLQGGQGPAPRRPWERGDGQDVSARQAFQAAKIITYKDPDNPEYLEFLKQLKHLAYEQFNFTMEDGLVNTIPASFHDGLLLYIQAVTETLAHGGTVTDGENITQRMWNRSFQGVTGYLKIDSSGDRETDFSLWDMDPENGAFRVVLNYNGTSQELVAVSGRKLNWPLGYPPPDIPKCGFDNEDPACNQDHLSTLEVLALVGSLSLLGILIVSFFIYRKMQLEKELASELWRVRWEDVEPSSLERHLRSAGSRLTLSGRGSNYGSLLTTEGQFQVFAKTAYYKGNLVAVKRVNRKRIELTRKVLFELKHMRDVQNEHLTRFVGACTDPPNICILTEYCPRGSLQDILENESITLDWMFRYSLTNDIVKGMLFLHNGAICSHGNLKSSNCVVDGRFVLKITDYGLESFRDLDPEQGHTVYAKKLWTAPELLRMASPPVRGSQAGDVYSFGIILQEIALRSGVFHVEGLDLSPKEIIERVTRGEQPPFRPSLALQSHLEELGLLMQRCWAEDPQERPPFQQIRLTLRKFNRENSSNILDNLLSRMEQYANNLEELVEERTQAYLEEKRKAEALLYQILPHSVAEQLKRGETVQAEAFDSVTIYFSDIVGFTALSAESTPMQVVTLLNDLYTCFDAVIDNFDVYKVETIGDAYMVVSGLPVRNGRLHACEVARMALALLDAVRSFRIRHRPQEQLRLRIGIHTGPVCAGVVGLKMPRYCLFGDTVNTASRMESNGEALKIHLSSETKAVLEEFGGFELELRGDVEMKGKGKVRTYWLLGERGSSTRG
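Compound pre-incubated 30 min at room temperature on GloSensor-loaded HEK293 cells stably carrying hNpr1 and the pGS-40F cGMP biosensor. Stimulation uses hNppA at 0.1 nM final; luminescence is taken at baseline and 20 min post-agonist.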
HEK293 tox: HEK 293 cell cytotoxicity | 6.6% of 94,000 active | HEK 293 viability, ATP luminescence (CellTiter-Glo), 48-72 h | Potency, µM (highest dose often 115 µM), for inactives: top-dose activity change, negative = cytotoxicity, most hits filed as inhibitors | AID 1345083; further: nearly all actives have a fitted effect of over 60% in size
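HEK 293 seeded at 250 cells/well receive compound via pintool. After 48 or 72 hr at 37 degree Celsius, 5% CO2 and 95% humidity, CellTiter-Glo is dispensed and luminescence read following 10 min at room temperature.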
FLuc inh: inhibitors of firefly (Photinus pyralis) luciferase | P08659 | purified P. pyralis luciferase, luminescence, biochemical | Potency, µM (top dose mostly 115 µM), actives largely listed as inhibitors | 2.5% of 76,000 active | AID 1347043; further: nearly all actives have a fitted effect of over 65% in size
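Cell-free enzyme assay, 10nM P. pyralis luciferase, luciferin and ATP each at 10uM. Inhibition profiled over a 6-point titration, read as luminescence.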
Active calls of the source: *; [ ] = another dose, or the depositor's remark. A selection: hits, their analogues and other compounds. The true share with any hit is near 10%. Unless noted, the call rests on the fitted dose curve; in most records, active means well fitted curve in the direction sought with a large enough effect; inconclusive means small, poorly fitted or top-dose-only effect, or another doubt; inactive means no such curve, though single readings can be large; an effect the other way counts as inactive or inconclusive. On the % scale 0 is the no-effect control and ±100 the full control effect; potency means the concentration at half of the fitted maximal effect.

How did O=C(Nc1cc(-c2cccnc2)nn1-c1ccccc1)c1cccc(Br)c1 do in these assays?
GPT2 inh: inactive; 3T3 cytotox: inconclusive; HEK293 tox: 50µM*

Results for Cc1noc2c(NC3CCN(C)CC3)cc(-c3ccccn3)nc12 ?
GPT2 inh: inactive; 3T3 cytotox: inconclusive; NPR1 antag: -1%[70.6 µM]; HEK293 tox: 112µM*; FLuc inh: inactive

How did CSc1ccc(-c2cccc(CN3CCC(NC(=O)c4ccccc4Cl)CC3)c2)cc1 do in these assays?
3T3 cytotox: inconclusive; HEK293 tox: 40µM*

How did COCCOC1CCN(C(=O)c2cc(C)n(CCOC)c2C)CC1 do in these assays?
GPT2 inh: inactive; 3T3 cytotox: -9%; NPR1 antag: 1%; HEK293 tox: -9%; FLuc inh: 20µM*

Results for Cn1cc(C#N)cc1C(=O)N1C[C@H](CO)C[C@H](CN2CCOCC2)C1 ?
GPT2 inh: -13%; 3T3 cytotox: -7%; NPR1 antag: 15%; HEK293 tox: -9%; FLuc inh: inactive

What do the screens show for `Cc1ccccc1Cn1cc(-c2ccncc2)cc1C(=O)NCc1ccncc1`?
GPT2 inh: -7%; 3T3 cytotox: inconclusive; NPR1 antag: -10%; HEK293 tox: inconclusive; FLuc inh: inactive

What do the screens show for `O=C(c1cc2n(n1)CC(c1ccc(Br)cc1)OC2)N1CCOCC1` (stereo not given)?
GPT2 inh: inconclusive; 3T3 cytotox: 40µM*; NPR1 antag: -11%; HEK293 tox: 28µM*; FLuc inh: inactive

What do the screens show for `c1ccc(O[C@H]2COCCN(CC3CC3)C2)cc1`?
GPT2 inh: 1%[88.5 µM]; 3T3 cytotox: 2%[230 µM]; NPR1 antag: 6%[70.6 µM]; HEK293 tox: -1%[230 µM]; FLuc inh: inactive

How did CN1Cc2ccc(Nc3ccccc3)nc2C(C)(C(=O)NCc2cccs2)C1 (stereo not given) do in these assays?
GPT2 inh: inconclusive; 3T3 cytotox: inconclusive; NPR1 antag: -20%[70.6 µM]; HEK293 tox: 71µM*; FLuc inh: inactive

What do the screens show for `O[C@@H]1C[C@@H](c2nc(Cc3ccc(F)cc3Cl)no2)N(Cc2ccc(OC(F)(F)F)cc2)C1`?
GPT2 inh: 1%; 3T3 cytotox: inconclusive; NPR1 antag: -12%; HEK293 tox: 40µM*; FLuc inh: inactive

How did Cn1nc(C(=O)N2CCn3nc(Cc4ccccc4)cc3C2)ccc1=O do in these assays?
GPT2 inh: -12%; 3T3 cytotox: -30%; NPR1 antag: -1%; HEK293 tox: -20%; FLuc inh: inactive

What do the screens show for `O=C(CC1CCN(S(=O)(=O)c2ccc3c(c2)OCCO3)C1)NCc1ccccc1` (stereo not given)?
GPT2 inh: inactive; 3T3 cytotox: -24%; NPR1 antag: -11%; HEK293 tox: inconclusive; FLuc inh: inactive

How did COc1ccc(-c2noc([C@@H]3Cc4nc[nH]c4CN3C(=O)Nc3ccccc3)n2)cc1 do in these assays?
GPT2 inh: -14%[88.5 µM]; 3T3 cytotox: inconclusive; NPR1 antag: inconclusive; HEK293 tox: inconclusive; FLuc inh: 32µM*

Results for Cn1cc(-c2ccncc2)cc1C(=O)N1CCN(c2cccc(Cl)c2)CC1 ?
GPT2 inh: -16%; 3T3 cytotox: inconclusive; NPR1 antag: inconclusive; HEK293 tox: inconclusive; FLuc inh: inactive

Results for CN1CCN(C(=O)c2csc(N3CCN(c4ccc(Cl)cc4)CC3)n2)CC1 ?
GPT2 inh: inactive; 3T3 cytotox: inconclusive; NPR1 antag: -11%; HEK293 tox: inconclusive; FLuc inh: inconclusive

Results for CC1CCC2(CC1)OCC(C(=O)NCc1ccccc1)N2C(=O)c1cccc(Cl)c1 (stereo not given) ?
GPT2 inh: inactive; 3T3 cytotox: inconclusive; NPR1 antag: -9%; HEK293 tox: inconclusive; FLuc inh: inactive

What do the screens show for `COc1ccc2nc([C@H]3CCN(Cc4cccnc4)C3)[nH]c2c1`?
GPT2 inh: inactive; 3T3 cytotox: -17%[174 µM]; NPR1 antag: 2%[70.6 µM]; HEK293 tox: -1%[172 µM]; FLuc inh: 71µM*

How did COc1cccc(-c2cc3c(=O)n(CCNC(=O)c4cccnc4)ccn3n2)c1 do in these assays?
GPT2 inh: inactive; 3T3 cytotox: -4%; NPR1 antag: -18%; HEK293 tox: 3%; FLuc inh: inconclusive

Results for CC(C)CN1C(=O)c2cccn2CC1C(=O)N1CCOCC1 (stereo not given) ?
GPT2 inh: inactive; 3T3 cytotox: 4%; NPR1 antag: -10%; HEK293 tox: inactive; FLuc inh: inactive

Results for COc1cccc(Cn2c(=O)c3ccnn3c3ccc(C(=O)NCCCN(C)C)cc32)c1 ?
GPT2 inh: inactive; 3T3 cytotox: 35µM*; NPR1 antag: -2%; HEK293 tox: 40µM*; FLuc inh: inactive

How did COCC(=O)NC1CCC12CCN(S(=O)(=O)c1ccc3c(c1)OCCO3)CC2 (stereo not given) do in these assays?
GPT2 inh: 1%; 3T3 cytotox: -15%; HEK293 tox: -6%

Results for CSCC(=O)N[C@H]1CN(CCCn2nc(C)cc2C)C[C@@H]1C1CC1 ?
GPT2 inh: 2%; 3T3 cytotox: -1%; NPR1 antag: 0%; HEK293 tox: -8%; FLuc inh: inactive

What do the screens show for `CN(C)CCCOCC1(C)COc2ccc(C(=O)Nc3ccc(F)c(Cl)c3)cc2N1` (stereo not given)?
GPT2 inh: -14%[88.5 µM]; 3T3 cytotox: 40µM*; NPR1 antag: -13%[70.6 µM]; HEK293 tox: 63µM*; FLuc inh: inactive

Results for O=C(c1ccc2cc[nH]c2c1)N1CCC2(CC1)N=C(c1ccccc1)NO2 ?
GPT2 inh: 2%; 3T3 cytotox: -20%; NPR1 antag: -20%; HEK293 tox: inconclusive; FLuc inh: 28µM*

What do the screens show for `COc1ccc2cc(C3CN(c4ncnc(C)c4C)CCO3)ccc2c1` (stereo not given)?
GPT2 inh: -6%; 3T3 cytotox: inconclusive; NPR1 antag: 2.5µM*; HEK293 tox: inconclusive; FLuc inh: inconclusive

What do the screens show for `CCNC(=O)CN1CCN(C(=O)[C@@H](N)Cc2cnc[nH]2)CC1`?
GPT2 inh: -2%; 3T3 cytotox: 5%; NPR1 antag: inconclusive; HEK293 tox: -1%; FLuc inh: inactive

Results for CCOc1ccc2c(n1)CCN(C(=O)c1ccc(C(C)C)cc1)C2 ?
GPT2 inh: inactive; 3T3 cytotox: inconclusive; NPR1 antag: -3%; HEK293 tox: inconclusive; FLuc inh: 32µM*

How did COc1ccc(CC(=O)NC2CCN(C(=O)c3ccc(-c4cccs4)cc3)CC2)cc1 do in these assays?
GPT2 inh: inactive; 3T3 cytotox: inconclusive; HEK293 tox: -15%
